Experimental data from PubChem BioAssay.
Active and inactive are the calls of the source.

What was measured:
[1] = small molecules captured by biotinylated probe aFSTL3 – biochemical, small-molecule microarray, fluorescence 635/667, stem cell growth factor project, primary screen (AID 1064); conditions: higher = more signal;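 also: measures binding of the biotinylated anti-FSTL3 antibody to printed compounds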
[2] = binders from COS7 lysate, DM2A8 probe, primary screen, torsin A project, cell lysate, small-molecule microarray, fluorescence 635/667 (AID 1065); conditions: higher = more signal, COS7 lysate expressing mutant human TOR1A
[3] = small molecules captured by biotinylated probe aFGF2 – biochemical, small-molecule microarray, fluorescence 635/667, stem cell growth factor project, primary screen (AID 1067); conditions: higher = more signal;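 also: measures binding of biotinylated aFGF2 protein to printed compounds on slides; z-score merges feature fluorescence and signal-to-noise across triplicate slides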
[4] = small molecules captured by biotinylated probe aFGF10 – biochemical, small-molecule microarray, fluorescence 635/667, stem cell growth factor project, primary screen (AID 1071); conditions: higher = more signal;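 also: score merges 667 nm spot intensity and signal to noise from triplicate slides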
[5] = biological target: Neurogenic locus notch homolog protein 2 (Homo sapiens) (UniProt Q04721); assay: small molecules binding Notch2 protein – biochemical, small-molecule microarray, 635 nm fluorescence, stem cell growth factors, primary screen (AID 1073); conditions: higher = more signal
[6] = biological target: Pro-neuregulin-1, membrane-bound isoform (Homo sapiens) (UniProt Q02297); assay: small molecules binding neuregulin-1 protein – biochemical, small-molecule microarray, fluorescence 635/667, psychiatric disease protein project, primary screen (AID 1075); conditions: NRG1 binding, 635 nm fluorescence, higher = more signal;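 also: score combines 667 nm spot fluorescence with signal to noise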
Pro-neuregulin-1, membrane-bound isoform (Homo sapiens), sequence (Q02297 whole entry, looked up, the tested form may be a part, canonical isoform): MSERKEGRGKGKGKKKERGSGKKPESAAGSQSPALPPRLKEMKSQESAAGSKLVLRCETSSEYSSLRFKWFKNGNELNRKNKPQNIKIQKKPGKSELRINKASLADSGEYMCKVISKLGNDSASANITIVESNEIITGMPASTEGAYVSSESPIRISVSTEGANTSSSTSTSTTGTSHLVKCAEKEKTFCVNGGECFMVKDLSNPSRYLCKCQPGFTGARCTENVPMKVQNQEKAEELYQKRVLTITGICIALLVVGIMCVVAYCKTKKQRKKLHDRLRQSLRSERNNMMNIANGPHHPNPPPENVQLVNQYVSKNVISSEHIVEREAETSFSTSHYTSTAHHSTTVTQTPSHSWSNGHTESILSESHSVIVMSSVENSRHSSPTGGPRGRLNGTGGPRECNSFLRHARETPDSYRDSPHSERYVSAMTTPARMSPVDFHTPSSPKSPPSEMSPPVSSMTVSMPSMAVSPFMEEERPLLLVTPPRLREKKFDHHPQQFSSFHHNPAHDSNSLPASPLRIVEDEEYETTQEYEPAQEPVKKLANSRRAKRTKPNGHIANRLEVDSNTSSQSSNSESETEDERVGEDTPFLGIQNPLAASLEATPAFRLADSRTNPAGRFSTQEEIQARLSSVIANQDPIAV

[7] = system: Neuregulin-1 EGF-like domain; assay: small molecules binding NRG1 EGF domain – biochemical, small-molecule microarray, 635 nm fluorescence, primary screen (AID 1081); conditions: higher = more signal;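 also: binding of the protein to compounds printed on small-molecule microarray slides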
[8] = FRG1 expression reporter modulators in myotubes – cell-based, C2C12 myotubes, firefly/Renilla luciferase, luminescence, FRG1 inhibition for FSHD, primary screen (AID 1084); conditions: FRG1 promoter luciferase, higher = more signal, called active from +8 up or from −8 down
[9] = small molecules captured by biotinylated probe aFST – biochemical, small-molecule microarray, fluorescence 635/667, stem cell growth factor project, primary screen (AID 1086); conditions: higher = more signal;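 also: score merges 667 nm fluorescence with signal-to-noise of each printed compound spot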
[10] = binders of probe aHhip on microarray, primary screen, stem cell growth factor project, biochemical, small-molecule microarray, fluorescence 635/667 (AID 1087); conditions: higher = more signal;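 also: score merges spot fluorescence at 667nm with spot signal to noise ratio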
[11] = system: PRMT1 (protein arginine N-methyltransferase 1); assay: small molecules binding arginine methyltransferase PRMT1 – biochemical, small-molecule microarray, 635 nm fluorescence, primary screen (AID 1088); conditions: higher = more signal;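 also: binding of Prmt1 protein to compounds spotted on small-molecule microarray slides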
[12] = growth effects on S. cerevisiae YJM789 – YJM789 clinical isolate, OD600, 24 h, basal, primary screen (AID 1089); conditions: higher = more signal, called active from +8 up or from −8 down;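 also: growth of clinical yeast isolate S. cerevisiae YJM 789 seeded 1000 cells per well; test concentration not given here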
[13] = S. pombe growth modifiers, basal conditions – strain 972, OD600, 24 h, no modulator, primary screen (AID 1090);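 also: basal condition with compound alone and no growth modifier present; test concentration not given here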; conditions: S. pombe 972 growth, higher = more signal, called active from +8 up or from −8 down
[14] = budding yeast growth modifiers under rapamycin – strain BY4716, OD600, 96 h, primary screen (AID 1091); also: test concentration not given here; conditions: S. cerevisiae BY4716 + rapamycin, higher = more signal, called active from +8 up or from −8 down
[15] = biological target: Torsin-1A-interacting protein 2 (Homo sapiens) (UniProt Q8NFQ8); assay: small molecules binding lysate-expressed LULL1 – cell lysate, human LULL1 lysate, 635/667 nm fluorescence, primary screen (AID 1092); conditions: small-molecule microarray, hLULL1 lysate binding, 635 nm fluorescence; higher = more signal;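 also: probe is lysate of COS7 cells overexpressing human LULL1; score merges per-feature 667 nm fluorescence with signal-to-noise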
Torsin-1A-interacting protein 2 (Homo sapiens), sequence (Q8NFQ8 whole entry, looked up): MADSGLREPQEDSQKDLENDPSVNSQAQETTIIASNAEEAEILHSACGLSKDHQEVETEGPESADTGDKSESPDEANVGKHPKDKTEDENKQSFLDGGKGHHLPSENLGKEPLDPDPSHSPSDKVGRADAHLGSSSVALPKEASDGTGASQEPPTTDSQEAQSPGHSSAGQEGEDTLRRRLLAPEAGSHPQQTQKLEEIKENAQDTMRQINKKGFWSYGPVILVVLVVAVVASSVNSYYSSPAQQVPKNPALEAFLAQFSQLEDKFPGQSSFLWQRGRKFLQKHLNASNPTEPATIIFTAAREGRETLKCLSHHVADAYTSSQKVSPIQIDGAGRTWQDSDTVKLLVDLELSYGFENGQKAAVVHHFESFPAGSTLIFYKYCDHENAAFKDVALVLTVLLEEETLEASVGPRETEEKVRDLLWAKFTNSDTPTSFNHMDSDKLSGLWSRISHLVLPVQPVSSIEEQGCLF

[16] = optical density change of DRC41 E. coli – strain DRC41, OD650, 24 h, E. coli filamentation project, primary screen (AID 1093);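 also: MC1000 strain lacking acrAB efflux and sulA so SOS filamentation is blocked; test concentration not given here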; conditions: E. coli DRC41 growth, higher = more signal, called active from +8 up or from −8 down
[17] = probe aLefty2 binding to arrayed compounds – biochemical, biotinylated probe, 635/667 nm fluorescence, primary screen (AID 1094); conditions: small-molecule microarray, higher = more signal;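 also: score merges spot fluorescence near 667 nm with spot signal-to-noise ratio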
[18] = system: Noggin (protein binding on small-molecule microarray); assay: small molecules binding Noggin protein – biochemical, 635/667 nm fluorescence, primary screen (AID 1095); conditions: 635 nm fluorescence, higher = more signal;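 also: score merges 667 nm feature fluorescence with signal to noise over triplicate slides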
[19] = biological target: Neurogenic locus notch homolog protein 3 (Homo sapiens) (UniProt Q9UM47); assay: small molecules binding NOTCH3 protein – biochemical, 635/667 nm fluorescence, primary screen (AID 1096); conditions: small-molecule microarray, 635 nm fluorescence, higher = more signal
Neurogenic locus notch homolog protein 3 (Homo sapiens), sequence (Q9UM47 whole entry, looked up): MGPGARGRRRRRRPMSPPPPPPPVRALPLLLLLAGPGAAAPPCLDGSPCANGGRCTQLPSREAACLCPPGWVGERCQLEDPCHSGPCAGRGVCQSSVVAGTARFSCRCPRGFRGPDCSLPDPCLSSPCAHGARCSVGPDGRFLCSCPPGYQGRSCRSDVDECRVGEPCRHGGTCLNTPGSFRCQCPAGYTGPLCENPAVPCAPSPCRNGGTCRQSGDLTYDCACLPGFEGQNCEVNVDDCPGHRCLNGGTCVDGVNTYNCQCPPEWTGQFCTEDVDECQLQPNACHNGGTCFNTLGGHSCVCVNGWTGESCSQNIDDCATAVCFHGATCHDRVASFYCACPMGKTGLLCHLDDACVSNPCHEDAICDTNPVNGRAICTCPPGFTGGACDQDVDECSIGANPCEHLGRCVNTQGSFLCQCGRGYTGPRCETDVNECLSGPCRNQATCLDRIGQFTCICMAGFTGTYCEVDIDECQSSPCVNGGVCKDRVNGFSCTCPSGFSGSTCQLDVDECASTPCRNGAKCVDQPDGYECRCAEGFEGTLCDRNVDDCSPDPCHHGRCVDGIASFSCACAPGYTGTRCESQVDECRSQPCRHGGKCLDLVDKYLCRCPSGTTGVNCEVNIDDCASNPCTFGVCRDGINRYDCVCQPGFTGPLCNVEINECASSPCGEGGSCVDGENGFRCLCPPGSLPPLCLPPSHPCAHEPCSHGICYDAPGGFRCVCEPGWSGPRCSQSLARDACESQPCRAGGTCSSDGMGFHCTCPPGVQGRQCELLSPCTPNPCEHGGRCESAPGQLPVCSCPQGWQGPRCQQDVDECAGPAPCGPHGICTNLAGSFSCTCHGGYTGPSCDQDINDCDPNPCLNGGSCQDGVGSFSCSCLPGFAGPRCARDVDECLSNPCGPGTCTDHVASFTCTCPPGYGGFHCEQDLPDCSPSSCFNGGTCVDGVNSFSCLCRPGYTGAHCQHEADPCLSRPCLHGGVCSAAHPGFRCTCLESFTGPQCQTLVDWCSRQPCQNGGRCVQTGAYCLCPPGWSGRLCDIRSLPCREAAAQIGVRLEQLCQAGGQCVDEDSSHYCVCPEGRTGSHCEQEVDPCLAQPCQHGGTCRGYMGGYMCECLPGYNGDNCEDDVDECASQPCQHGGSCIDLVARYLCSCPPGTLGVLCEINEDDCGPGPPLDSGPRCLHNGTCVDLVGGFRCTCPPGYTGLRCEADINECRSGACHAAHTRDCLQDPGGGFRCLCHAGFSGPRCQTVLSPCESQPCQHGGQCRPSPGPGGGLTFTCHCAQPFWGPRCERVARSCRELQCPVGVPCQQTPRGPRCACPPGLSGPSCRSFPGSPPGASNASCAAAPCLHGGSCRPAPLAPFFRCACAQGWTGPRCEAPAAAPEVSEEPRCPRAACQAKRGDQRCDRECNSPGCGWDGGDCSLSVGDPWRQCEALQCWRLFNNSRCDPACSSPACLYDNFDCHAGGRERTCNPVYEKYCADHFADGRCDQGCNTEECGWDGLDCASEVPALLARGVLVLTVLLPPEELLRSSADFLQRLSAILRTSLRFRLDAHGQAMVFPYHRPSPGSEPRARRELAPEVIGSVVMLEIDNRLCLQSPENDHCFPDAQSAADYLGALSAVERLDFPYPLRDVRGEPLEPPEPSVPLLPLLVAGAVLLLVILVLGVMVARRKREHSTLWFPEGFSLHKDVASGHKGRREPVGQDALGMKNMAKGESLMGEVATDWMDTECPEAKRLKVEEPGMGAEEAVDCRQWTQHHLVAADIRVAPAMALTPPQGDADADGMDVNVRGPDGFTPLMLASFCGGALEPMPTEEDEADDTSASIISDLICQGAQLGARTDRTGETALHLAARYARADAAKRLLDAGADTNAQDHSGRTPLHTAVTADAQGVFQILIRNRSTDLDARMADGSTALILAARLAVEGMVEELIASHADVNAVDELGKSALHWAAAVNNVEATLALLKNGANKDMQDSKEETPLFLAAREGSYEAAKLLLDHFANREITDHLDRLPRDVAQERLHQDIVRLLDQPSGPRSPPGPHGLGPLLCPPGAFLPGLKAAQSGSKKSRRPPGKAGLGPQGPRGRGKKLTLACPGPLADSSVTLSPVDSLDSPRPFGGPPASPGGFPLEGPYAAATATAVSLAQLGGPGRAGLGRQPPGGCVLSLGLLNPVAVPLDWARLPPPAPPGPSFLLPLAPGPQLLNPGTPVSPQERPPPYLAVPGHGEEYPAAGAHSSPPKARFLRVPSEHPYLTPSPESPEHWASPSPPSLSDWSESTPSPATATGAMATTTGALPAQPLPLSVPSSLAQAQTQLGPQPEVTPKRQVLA

[20] = probe aEGFR binding to arrayed compounds – biochemical, biotinylated probe, 635/667 nm fluorescence, primary screen (AID 1097); conditions: small-molecule microarray, higher = more signal;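 also: probe is a biotinylated anti-EGFR antibody binding compounds printed on slides; score combines fluorescence near 667 nm and signal to noise of each spot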

| Structure (SMILES) | composite z-score [1] | composite z-score [2] | composite z-score [3] | composite z-score [4] | composite z-score [5] | composite z-score [6] | composite z-score [7] | z-score [8] | composite z-score [9] | composite z-score [10] | composite z-score [11] | z-score [12] | z-score [13] | z-score [14] | composite z-score [15] | z-score [16] | composite z-score [17] | composite z-score [18] | composite z-score [19] | composite z-score [20] |
| --- | --- | --- | --- | --- | --- | --- | --- | --- | --- | --- | --- | --- | --- | --- | --- | --- | --- | --- | --- | --- |
| C[N+](C)(C)CCCCNC(=O)[C@@H]1C[C@@H]2C(=O)NCC(=O)N2[C@@H]1c1cccc(OCCO)c1 | -0.501 | 2.04 | -0.085 | 1.05 | -0.544 | 1.22 | 1.34 | -0.53 (inactive) | 0.432 | 0.167 | 1.39 | 2.16 (inactive) | -0.823 (inactive) | -1.89 (inactive) | 2.47 | 1.73 (inactive) | -0.0607 | 1.88 | 1.14 | 0.0526 |
| C[N+](C)(C)CCCC[C@@H]1NC(=O)[C@@H]2C[C@H](C(=O)NCCCCCNC(=O)CS)[C@H](c3ccc(O)cc3)N2C1=O | 0.152 | 0.338 | -0.14 | -1.01 | -1.26 | 1.94 | 1.23 | 1.26 (inactive) | -0.288 | 0.0274 | 1.08 | -1.44 (inactive) | -1.73 (inactive) | -0.905 (inactive) | 2.1 | 1.39 (inactive) | -0.188 | 1.39 | 0.322 | -0.149 |
| C=CC[C@]1(C(=O)N(C)C)N=C(c2ccc(OCCCO)cc2)O[C@H]1c1ccccc1CN=[N+]=[N-] | 0.876 | 1.42 | 0.0188 | 0.548 | 1.38 | 1.66 | 1.15 | -2.15 (inactive) | 1.43 | 0.184 | 1.09 | -1.01 (inactive) | -1.1 (inactive) | -1.52 (inactive) | 3.01 | 1.39 (inactive) | 0.186 | 0.0301 | 0.893 | 0.188 |
| CN1C=C(C(=O)OCCS(C)(=O)=O)C(C(=O)OCCS(C)(=O)=O)=CC(CCCO)=CC1c1cccs1 (stereo not given) | -0.329 | 0.58 | -0.197 | 0.239 | 0.907 | -0.362 | 0.269 | -0.234 (inactive) | 0.137 | 0.0664 | 1.13 | -0.444 (inactive) | -1.22 (inactive) | -2.42 (inactive) | 0.454 | 0.261 (inactive) | 0.022 | 0.774 | 0.774 | -0.0659 |
| C=CCC(OC(C)=O)[C@@H]1[C@@H](N(Cc2ccc(-c3cccc(C(F)(F)F)c3)o2)C(=O)c2ccc(-c3ccccc3)cc2)c2cc(OCCCO)ccc2N1C(=O)Cc1ccc(OC)cc1 (stereo not given in full) | 0.365 | -0.338 | -0.1 | -0.394 | -0.654 | -0.61 | -0.663 | -0.981 (inactive) | 0.258 | -0.0324 | -0.305 | -0.933 (inactive) | -1.88 (inactive) | -0.82 (inactive) | -0.0364 | 1.84 (inactive) | 0.0236 | -0.475 | -1.16 | -0.191 |
| Cc1ccc(N2C(=O)c3ccccc3[C@](C)(C(=O)NC3CC3)[C@@H]2c2ccc(CO)cc2)nc1 | 0.879 | -0.241 | -0.0948 | -0.325 | -0.344 | -0.474 | -0.0515 | 0.843 (inactive) | 0.406 | -0.0047 | -0.349 | 0.0474 (inactive) | -0.981 (inactive) | -0.69 (inactive) | 0.244 | 0.949 (inactive) | 0.149 | 0.381 | -0.591 | -0.0564 |
| NC(=O)NCC#Cc1ccc2c(c1)[C@]1(C(=O)N2)[C@H](c2ccc(OCCO)cc2)N2[C@H](c3ccccc3)[C@H](c3ccccc3)OC(=O)[C@H]2[C@@H]1C(=O)Nc1nc2ccccc2s1 | 1.02 | -0.528 | -0.0953 | 0.0777 | -0.442 | -0.214 | -0.748 | 2.5 (inactive) | 0.668 | -0.132 | -0.136 | 2.55 (inactive) | 0.766 (inactive) | 4.18 (inactive) | 0.759 | 2.26 (inactive) | 0.289 | -0.17 | -0.0446 | -0.0946 |
| COCCCNC(=O)[C@@]1(C)c2ccccc2C(=O)N(Cc2cc(F)cc(C(F)(F)F)c2)[C@H]1c1ccc(CO)cc1 | 1.57 | -0.12 | -0.145 | -0.103 | -1.19 | 0.595 | 1.45 | -1.65 (inactive) | -0.738 | -0.196 | 0.851 | 1.65 (inactive) | -0.351 (inactive) | 0.459 (inactive) | 2.32 | 0.985 (inactive) | 0.584 | -1.44 | -1.22 | -0.293 |
| COCCCNC(=O)[C@@]1(Cc2ccccc2)N=C(c2ccc(OCCCO)cc2)O[C@H]1c1ccccc1N=[N+]=[N-] | 1.38 | 0.768 | 0.269 | 0.727 | 1.14 | 0.276 | 1.13 | -1.37 (inactive) | 0.836 | -0.121 | 0.85 | 0.448 (inactive) | -0.051 (inactive) | 2.71 (inactive) | 2.47 | 1.59 (inactive) | 0.612 | 1.89 | 0.773 | 0.247 |
| COc1ccc(CCNC(=O)[C@@]2(Sc3ccc(C)cc3)CC(=O)N(Cc3ccccc3)[C@@H]2c2ccc(CO)cc2I)cc1 | -1.07 | 0.461 | -0.187 | -0.111 | -0.0768 | 0.0114 | 0.388 | -1.58 (inactive) | -0.32 | -0.616 | 0.471 | 0.44 (inactive) | -1.66 (inactive) | 2.72 (inactive) | 1.87 | 0.485 (inactive) | -0.337 | -0.814 | -0.915 | -0.119 |
